In the supplement of paper PMC3334620:
Whole data set: some 33,000 sequences, median “E-score (-0.5 to 0.5)” near -0.0014, cut for the highest 2% near 0.25. Only a selection was taken, and the highest values are over-represented in it overall.

Molecular target: T1, Cad1 (UniProt P24813)
T1 sequence: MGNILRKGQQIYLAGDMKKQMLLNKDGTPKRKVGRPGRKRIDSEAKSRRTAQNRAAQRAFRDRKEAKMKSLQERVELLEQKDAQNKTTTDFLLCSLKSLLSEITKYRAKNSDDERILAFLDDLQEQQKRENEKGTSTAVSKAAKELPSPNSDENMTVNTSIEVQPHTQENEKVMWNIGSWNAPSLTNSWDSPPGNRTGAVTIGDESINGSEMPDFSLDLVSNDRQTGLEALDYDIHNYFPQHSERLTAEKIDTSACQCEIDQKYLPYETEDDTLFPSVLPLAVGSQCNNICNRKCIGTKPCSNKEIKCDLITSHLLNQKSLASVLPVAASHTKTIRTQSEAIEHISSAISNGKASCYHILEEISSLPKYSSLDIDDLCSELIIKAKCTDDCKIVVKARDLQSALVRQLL
Experiment: PBM E-score (8-mer binding enrichment) (E-score (-0.5 to 0.5)); higher = stronger / more preferred TF binding
Details: protein concentration: 100 nM; construct: GST-full length
Description: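 Universal 'all 10-mer' protein binding microarrays (Agilent AMADID 015681) probed with GST-tagged S. cerevisiae TFs (full-length or DBD) made by in vitro transcription/translation (PURExpress), about 100-200 nM. Bound TF was detected with fluorescent anti-GST. Each ungapped 8-mer (which stands for itself and its reverse complement) is scored by the PBM enrichment score (E-score), a modified Wilcoxon-Mann-Whitney statistic from -0.5 to +0.5, computed with the Universal PBM Analysis Suite. Scale: above 0.35 generally sequence-specific binding.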

Sequence	PBM E-score
CGTCAAAC	-0.0838
ATAAGCGG	0.0934
ATATACTC	-0.0465
GGCTTACA	0.229
AATCCGCG	0.13
CGTCGACC	0.118
TCACAAAA	0.253
ACACTAAA	0.144
CGATCGCA	0.169
GGCCTTAC	-0.166
GAATCAAC	0.264
GCTATATA	0.149
ACATAACT	0.0912
AGCAACGG	0.0958
GATCAAAA	0.144
ATTTATAA	0.341
CTATCAAA	0.0734
AAGGTGAG	-0.192
GTTCCGCA	0.252
GTTTAATA	0.189
ACGTTGGG	0.0171
AGGATAGA	-0.0415
ATCGATCG	0.188
CATATTAG	0.179
CAATACTA	0.0552

Sequence	PBM E-score
ATGCGCAG	-0.0137
AGCCGCTG	-0.0754
TATAGTAA	0.294
GTTTATTA	0.293
AATATTAT	0.194
GGTGATTA	0.236
CCAAGACC	-0.0342
ATTCCCGA	-0.241
ATTACAGG	0.228
ATTCCCGG	0.296
GAAGAACA	0.121
GGTAATTA	0.186
ATAATCAA	0.157
ACTAGTTG	-0.0546
AAGCAGAG	-0.111
CTCCACCA	-0.193
ACGGACCT	-0.0269
GATTACAC	0.156
ATATTATC	0.096
CGTGATGA	0.0624
ATCATAAT	0.144
CTTAATCA	0.141
AACTTGAA	0.109
AGGTCCCG	-0.0309
AGAGTGCT	0.0363

Sequence	PBM E-score
AGAGAGGC	-0.297
GTTCGAAA	0.241
CATTCGGC	-0.0238
CTGCATTA	0.014
GCTTACCC	0.034
AGTATATG	0.0763
ACATACGA	0.117
ACCGAGAT	0.0127
ACATATTA	0.317
CTAGCCCC	-0.0928
ACCGCGAG	-0.00282
CACCGTGG	-0.018
AGTACGAA	0.22
CAATTCCA	-0.0425
AAATTATG	0.255
CAAGCACA	-0.0831
CATAACGG	-0.00107
CGTCCGTA	-0.0771
CGCTGACG	0.0393
ATATTAGA	0.197
GTGTAATA	0.194
CCAGCTAA	-0.0477
ATACTACA	0.264
AATAAATC	-0.0137
ATCGTAAG	-0.0168

Sequence	PBM E-score
CAGTATCA	0.0166
CACAGGAG	0.0278
CGCATATC	0.318
ATTAACAC	0.275
GCACGAAA	0.197
ACCCGGCG	-0.12
ATTACACG	0.0358
AATCCGGA	0.306
CTCGCCAC	-0.0198
GTAAGCAC	0.163
CTCTGAAC	-0.212
CTATTTAA	-0.0377
GGCATAAC	0.0911
GTATCAAA	0.142
CATTAGTA	0.304
CCGATCGA	0.0111
ATTTAGTA	0.293
ATATTACA	0.347
GATTACAA	0.294
ATTAGCAA	0.304
CGCATGTC	0.0303
ATTTCCGC	0.123
CGCGCACG	0.0231
ATTAATGC	0.167
CTCGATTA	0.276

Sequence	PBM E-score
CTAGTAAA	0.0669
AGTATTAA	0.0712
ACCTTCAT	-0.0561
GGAGCAAC	-0.0625
AATATTGG	0.0135
ACAAGCGG	0.0904
CTTTAATA	0.218
AATGCATG	0.254
AGTCTCAT	-0.0485
GACAAATC	0.306
CGAAAAGA	0.28
AAATATAT	0.305
GATATACA	0.0899
AAACATAC	-0.123
AACGCCAT	-0.0315
GAACACTA	0.0513
GTTATAAA	0.184
AGTACTTA	-0.0184
TAAGAACA	0.275
AAATTAGA	0.191
CTTATTTA	-0.00667
AAATTCCA	0.308
TGGAGTAA	0.149
ATTTGTAC	0.119
CCATAAGA	-0.0777

Sequence	PBM E-score
GATTAGGA	-0.0959
TAGCCGAA	-0.0837
AGAACTAG	-0.146
ATAAATAA	0.239
AAAATTCT	-0.00425
CGTAAGCA	0.232
AAATTAAG	0.0523
CATAGCGA	0.051
CCTGGGGC	-0.343
CTAATCCA	0.131
TTAGTAAA	0.339
GGAAGCGA	-0.0787
ATATATAT	0.295
ATTCTCCC	0.115
ATGAACGG	-0.0252
CGTCGACG	0.103
CCATATCA	-0.00962
GTTAATAA	0.249
GGCTATTA	0.175
GTGTTTAA	0.233
CAGCCACC	-0.0873
ACTTACAC	-0.0153
CCCTAGGC	-0.079
ACGTAAGT	-0.102
ACGGTACA	0.0323

Sequence	PBM E-score
AGCGCAAA	0.189
TAAACGTA	0.172
CCTGCTAG	-0.182
ATTATTAA	0.384
CCTTATCG	0.0678
AAAATTTG	0.196
TCTAATCA	0.181
CCGCGCGC	0.144
AAGGGACG	-0.195
TAATGATA	0.251
AAGTCATG	0.0989
CCGAAGAA	0.00754
AATTTTAT	0.295
GCACCTCA	0.0626
ACTTACGA	0.184
GACTAGTA	-0.117
GATTAATA	0.354
GGCGTTAC	-0.0303
AAATAGTG	0.258
TTGCGCAA	0.258
AGAATTAT	0.191
CGATCCGA	0.251
CGAATCGA	0.325
